TEAD-YAP block: TEAD-YAP interaction inhibition, primary screen, TEAD-YAP interaction inhibitor project, luminescence, HEK-TIYL cells; TEAD-Gal4/YAP UAS-luciferase luminescence; inhibition, % at 9.12 µM; actives 1.4% (n = 640,000); AID 1259422, 2018; in the data active means inhibition above about 32%;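 further: 0% = median of test compound wells and 100% = reference inhibitor wells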
MITF inh: MITF inhibitors, primary screen, biochemical, AlphaScreen, human; actives 0.91% (n = 650,000); AlphaScreen MITF homodimerization, bead proximity signal; Microphthalmia-associated transcription factor (Homo sapiens), O75030; inhibition, % at 2.6 µM; in the data active means inhibition above about 50%;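 further: 0% = vehicle wells with protein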
FBW7 act: FBW7 E3 ligase activators, primary screen, biochemical, AlphaScreen, human | F-box/WD repeat-containing protein 7 (Homo sapiens), Q969H0 | actives 0.13% (n = 650,000) | normalized activity (activation), % at 26.1 µM | AlphaScreen FBW7–phospho-cyclin E peptide binding, activator screen; in the data active means normalized activity above about 1.9%;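 further: purified mutant Fbw7 with reduced substrate affinity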
GPR151 ag: activators of human GPR151, primary screen, cell-based, PathHunter beta-arrestin, luminescence; AID 1508602, 2020; G-protein coupled receptor 151 (Homo sapiens), Q8TDV0; activation, % at 11.2 µM; PathHunter beta-arrestin GPR151 cells; actives 1% (n = 650,000); in the data active means activation above about 4.9%;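 further: 0% = median of compound wells and 100% = cells with positive control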
Target sequence (Q8TDV0 whole entry, looked up): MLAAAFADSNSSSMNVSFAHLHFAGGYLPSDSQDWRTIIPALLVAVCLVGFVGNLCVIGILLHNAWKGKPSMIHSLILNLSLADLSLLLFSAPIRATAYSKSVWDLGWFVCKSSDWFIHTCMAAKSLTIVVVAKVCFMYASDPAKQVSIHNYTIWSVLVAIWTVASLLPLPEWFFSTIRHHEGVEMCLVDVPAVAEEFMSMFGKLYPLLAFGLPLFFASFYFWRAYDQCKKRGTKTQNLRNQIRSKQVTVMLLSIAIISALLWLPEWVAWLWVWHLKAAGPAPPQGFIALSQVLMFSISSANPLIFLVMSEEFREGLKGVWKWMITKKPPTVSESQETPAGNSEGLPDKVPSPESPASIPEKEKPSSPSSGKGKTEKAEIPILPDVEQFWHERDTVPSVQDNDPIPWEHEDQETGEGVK
Active calls of the source: *; . = not tested or not shown. Only some compounds are listed: those with a hit (about 3.5% of all), similar ones and a draw of the others.

SMILES	TEAD-YAP block	MITF inh	FBW7 act	GPR151 ag
CC(C)(C)C1CCc2c(sc(NC(=O)c3ccccc3)c2C(=O)O)C1 (stereo not given)	91*	9	0	1
CCCCN1C(=O)NC(NC(=O)c2ccc(Cl)cc2Cl)(C(F)(F)F)C1=O (stereo not given)	6	3	0	3
CN1C(=O)CC(Nc2ccc(N3CCOCC3)cc2)C1=O (stereo not given)	-2	10	0	0
Cc1ccccc1NC(=O)COc1ccc(Br)cc1C=O	45*	10	0	0
COc1ccc2c(c1)CC(C(=O)Nc1ccc(-c3cn[nH]c3)cc1OCCN)CO2 (stereo not given)	38*	27	0	0
CN(CCCN1c2ccccc2CCc2ccccc21)CC(=O)c1ccc(Cl)cc1	-6	6	0	-2
CCCCOc1ccc(C(=O)NC(=S)Nc2ccccn2)cc1	-50	19	1	-2
c1ccc(CN2CCC(N3CCN(Cc4ccc5c(c4)OCO5)CC3)CC2)cc1	10	-5	1	0
CCCCCC(=O)/C=C/[C@@H]1[C@H](C/C=C\CCCC(=O)O)[C@@H](O)C[C@H]1O	.	11	.	-1
CSc1nsc(N/N=C/c2ccccc2)c1C#N	-19	5	0	2
OC1CCC(Nc2nc(NCc3ccccc3)c3ncn(-c4ccsc4)c3n2)CC1 (stereo not given)	-19	7	0	0
CC(C)Sc1nc(=O)n(CCO)c2c1CCCC2	9	-17	0	0
CCOC(=O)C1=C(C)N(c2ccc(OC)cc2)C(=O)/C1=C\c1ccc(O)cc1	2	-7	0	0
O=C(/C=C/c1ccc2c(c1)OCO2)Nc1ccccn1	67*	0	-1	-9
CCOc1cc(C(NC(=O)CC)c2cc([N+](=O)[O-])c3cccnc3c2O)ccc1O (stereo not given)	-6	54*	0	0
COc1ccc(CCn2c(C)cc(C(=O)CSc3nc(N)cc(=O)[nH]3)c2C)cc1	33*	7	0	0
CS(=O)(=O)C1=NSC2=NC(=O)/C(=C\c3ccc(Br)o3)C(=N)N21	12	74*	-2	-1
Cc1nc2c(C(=O)NCCCN3CC(C)CC(C)C3)cnn2c(C)c1Cc1ccccc1 (stereo not given)	9	15	0	0
CCC1CN(Cc2ccc(Sc3nncn3C)o2)Cc2cc(OC)ccc2O1 (stereo not given)	-12	-1	0	1
CCOc1ccc(CN2CCNC(=O)C2CC(=O)NCC(C)(C)CO)cc1 (stereo not given)	-9	-4	0	1
CCOc1ccc(NC(=O)CN2CCN(S(=O)(=O)c3ccc(Br)cc3)CC2)cc1	17	10	0	1
Cc1ccc2cc3c(N)c(C(=O)Nc4ccc5c(c4)OCCO5)sc3nc2c1	71*	9	0	-1
Cc1cc(C)c2c(-n3cccc3)c(C(=O)Nc3nccs3)sc2n1	5	0	0	2
Cc1[nH]n2c(=O)cc(C(C)(C)C)nc2c1-c1cccs1	50*	13	0	-1
COC(=O)CNS(=O)(=O)Nc1ccc(-c2nc3ccc(C)cc3s2)cc1	67*	9	0	-6
SMILES	TEAD-YAP block	MITF inh	FBW7 act	GPR151 ag
N#CCCn1ncc2c1/C(=C/c1ccccc1)CC2	3	14	0	3
O=C(Nc1ccc2c(c1)CN(C(=O)c1ccco1)CC2)c1cccc2ccccc12	45*	3	0	0
COc1cc(CCC(=O)Nc2nnc(C)s2)cc(OC)c1OC	55*	2	0	1
O=C(Nc1cccc(C(F)(F)F)c1)c1sc(=S)n2c1[nH]c(=O)c1ccccc12	-4	-15	0	0
CNC(=S)N/N=C\c1ccc([N+](=O)[O-])cc1	34*	2	0	-1
CCOC(=O)c1cc(-c2ccc(N(CC)CC)cc2)no1	-58	11	5.3*	0
Brc1cccc(/C=N/n2cnnc2)c1	91*	13	0	0
COc1ccccc1C1C(C(=O)OC2CCCC2)=C(C)NC2=C1C(=O)CC(c1ccccc1)C2 (stereo not given)	-2	2	2.6*	1
CCN1CCN(CC(=O)Nc2ccc(C)cc2)C(=O)C1=O	-9	7	0	1
COc1cc(OC)cc(-c2cc3nc(C)c(CCC(=O)NCc4ccccc4)c(C)n3n2)c1	39*	-7	0	-1
CC1CCCCN1S(=O)(=O)c1ccc(NC(=O)CSc2nc3ccccc3o2)cc1 (stereo not given)	-1	8	0	-1
C/C(=N\NC(=O)CCC(=O)Nc1ccc(Cl)cc1C)c1ccccc1	9	16	0	0
CCCCOc1ccccc1C(=O)NNC(=S)NC(C)=O	16	38	-1	-1
CCCC[n+]1ccc(/C=C2\C=Cc3ccccc3N2CC)c2cc(C)ccc21	92*	72*	-1	1
O=[N+]([O-])c1cc(CN2CCCCC2)c(O)c2ncccc12	4	73*	-1	-2
O=C(Nc1sc2c(c1C(=O)O)CCCCC2)c1cccs1	42*	0	0	-8
CC(C)(C)c1ccc(C(=O)Nc2ccc3c(c2)CN(C(=O)c2ccco2)CC3)cc1	86*	7	0	2
CCc1c(C)nc2ncnn2c1Nc1cccc(OC)c1	7	6	0	1
O=C(COc1ccccc1-c1ccccc1)NN=C1CCCC1	61*	5	0	2
O=C(/C=C/c1cccs1)N1CCCC(N2CCN(c3ccccc3)CC2)C1 (stereo not given)	6	12	0	1
CCOC(=O)c1oc2ccccc2c1NC(=O)c1ccccc1OCC	53*	7	0	0
CCN(CC)C(=O)c1ccc2nc(NC(=O)c3cccs3)sc2c1	88*	-6	0	-10
COc1ccc2cc(CN(CC3CCCO3)C(=O)Nc3ccccc3OC)c(=O)[nH]c2c1 (stereo not given)	54*	2	0	-1
O=C(NCc1cccnc1)c1nnc(-c2cccc(Cl)c2)o1	-2	9	0	3
COCCNC(=O)c1ccc(CNS(=O)(=O)c2ccc(Cl)cc2)cc1	1	12	0	1
SMILES	TEAD-YAP block	MITF inh	FBW7 act	GPR151 ag
COC(=O)c1ccc(/C=N/NC(=O)c2[nH]nc3c2CCc2ccccc2-3)cc1	-1	18	0	-2
CCCCCc1ccc(-c2ccc(-c3noc(-c4c(-c5ccccc5Cl)noc4C)n3)cc2)cc1	-1	10	0	-1
CCCC(=O)NC(c1ccc(Cl)cc1Cl)c1ccc2cccnc2c1O (stereo not given)	63*	26	-1	-1
COc1cc([N+](=O)[O-])ccc1N/C=C/C(=O)c1cccs1	80*	6	0	-4
C(=Nc1ccc2c(c1)OCCO2)c1ccc(OC2CSC2)cc1	45*	11	1	1
COc1ccccc1C1Nc2ccc(C(=O)c3ccccc3)cc2NC2=C1C(=O)CC(C)(C)C2 (stereo not given)	5	6	0	0
Cc1ccn2c(CNCCN3CCCCC3)c(C(=O)N3CCCCCC3)nc2c1	1	5	0	1
CCC(=O)Nc1ccc(Oc2ccc3c(c2)C(=O)NC3=O)cc1	-2	-13	0	1
CCN1CCN(CCOc2ccccc2-c2ccccc2)CC1	7	44	0	-2

Assay outcomes as filed in PubChem.
